A selection: hits, their analogues and other compounds. The true share with any hit is near 4%.
TWEAK Fn14 block: blocks TWEAK-Fn14 interaction in a reporter cell assay; TWEAK-stimulated Fn14 reporter cells, luciferase luminescence, 8 h; inhibition, % at 10 µM; 360,000 tested, 2% active; in the data active = inhibition above about 50%
HIF-2a inh: inhibitors of HIF-2a; inhibition, % at 18.8 µM; 786-0 RCC cells HIF-2a reporter, luciferase luminescence, overnight; AID 624352; 360,000 tested, 0.72% active;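 active = inhibition of the luminescence signal of 40% or more relative to plate controls, in a single-dose primary screen at 18.75 µM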
TROY signal inh: blocks TROY-dependent signaling in reporter cells. Q293 LMP1-TROYcd NF-kB luciferase reporter, 4 h. inhibition, % at 10 µM. 360,000 tested, 0.98% active. AID 1347056;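 active = compounds whose plate-normalised and pattern-corrected inhibition of the luciferase reporter signal at the single screening dose is 50% or more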
Peg3 promoter: Peg3 promoter activity inhibition | HeLa PEG-Prom luciferase reporter, luminescence, overnight | inhibition, % at 20 µM | AID 588405 | 360,000 tested, 1.7% active;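 active = inhibition of at least 50% at 20 µM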
KKLEB tox: reduces viability of KKLEB cystic fibrosis airway cells; 360,000 tested, 0.36% active; activity change (cytotoxicity), % at 5 µM; KKLEB CF airway cells viability, ATPlite luminescence, overnight; stronger effect = lower value; cells stimulated with P. aeruginosa culture filtrate;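 active = corrected activity change at or below -50% at 5 µM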
CF NFkB block: cystic fibrosis NF-kB activation inhibition; KKLEB NF-kB-GFP reporter, PAF-induced, GFP fluorescence overnight; inhibition, % at 5 µM; 360,000 tested, 0.86% active;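 active = at least 50% inhibition at 5 µM, scaled per plate between neutral and stimulator controls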;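 note: PAF is a Pseudomonas aeruginosa culture filtrate used as stimulus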
A number is an active result; i = inactive; nt = not tested or not shown.

SMILES	TWEAK Fn14 block	HIF-2a inh	TROY signal inh	Peg3 promoter	KKLEB tox	CF NFkB block
CN1C(=O)C(Cl)(Cl)C(=O)c2ccccc21	51	i	i	i	i	53
O=S(=O)(NC1CCN(S(=O)(=O)c2ccc3c(c2)OCCO3)C1)c1c(F)cccc1F (stereo not drawn)	i	i	i	i	i	i
FC(F)Sc1ccc(NC(=S)N2CCN(c3ccccn3)CC2)cc1	56	i	i	i	i	i
CCN(CC)CCN(CC(=O)Nc1c(C)cc(C)cc1C)C(=O)c1ccccc1	i	i	i	i	i	i
CCC(=O)Nc1ccc(NC(=O)c2cccc3c(Br)cccc23)cc1	i	i	i	i	i	i
Fc1c(F)c(C(F)(F)F)c(F)c(F)c1N/N=C\c1cccs1	60	i	i	i	i	i
CC1=NOC(=O)/C1=C/c1ccc(-c2ccc(Cl)cc2)o1	73	i	78	102	i	i
CC1(C)CC(N=c2cc(-c3ccccc3)oc3ccc(Cl)cc23)CC(C)(C)N1	i	i	i	107.6	i	i
COc1ccc(-c2nc(NC(=O)C3CC(=O)N(c4ccc5c(c4)OCCO5)C3)sc2C)cc1 (stereo not drawn)	82	i	i	i	i	i
CC(=O)Nc1cccc(C(=O)/C=C/c2ccc(N(C)C)cc2)c1	i	i	i	i	i	i
c1ccc(-c2csc(Nc3ccc4c(c3)OCCO4)n2)cc1	i	i	58	i	i	i
O=C(C1CC(=O)N(c2ccc3c(c2)OCCO3)C1)N1CCN(c2ccccc2)CC1 (stereo not drawn)	64	i	i	i	i	i
CCN1CCN(S(=O)(=O)c2cc(OCC(=O)NC3CCCCC3)c(C)cc2Cl)CC1	i	i	i	i	i	i
CCCCN(C(C)=O)c1c(CC)nc2ccc(C(=O)NCc3cccs3)cn12	i	i	i	i	i	i
CCCCCC[n+]1ccccc1/C=C/c1ccc(N(C)C)cc1	50	i	56	i	i	i
CC(C)N1CCC(=NNC(=O)c2cccs2)CC1	i	i	i	i	i	i
O=C(Nc1nc2ccc(F)cc2s1)C1=COCCO1	85	i	i	i	i	i
CCOC(=O)C(CC)/C(C)=N\NC(=O)c1ccccc1O (stereo not drawn)	i	i	i	54.0	i	i
Cc1cc(Cl)c(S(=O)(=O)N2CCSCC2)cc1OCC(=O)NC1CCCCC1	60.9	i	i	i	i	i
Cc1cccc(NC(=O)c2cc3ccccc3oc2=O)c1	53	i	i	i	i	i
COc1ccc(Nc2ccnc(Nc3ccc(OC)cc3)n2)cc1	64	i	i	i	i	i
Cc1ccc(S(=O)(=O)N2CCOCC2)cc1NCC(=O)Nc1ccc(OC(F)(F)F)cc1	i	i	i	i	i	i
COc1ccc(C2=Nc3ccccc3N(C(=O)c3cc(Cl)cc(Cl)c3)C2C(=O)NCc2ccccc2)cc1 (stereo not drawn)	nt	i	nt	nt	nt	nt
COCc1[nH]nc2c1C(c1ccc(OC)c(OC)c1)C(C#N)=C(N)O2 (stereo not drawn)	i	i	i	i	i	i
Cc1nn(Cc2ccc(Cl)cc2Cl)c(C)c1NC(=O)c1nn(C)cc1Cl	i	i	i	i	i	i
SMILES	TWEAK Fn14 block	HIF-2a inh	TROY signal inh	Peg3 promoter	KKLEB tox	CF NFkB block
Cc1cc(Nc2ccccc2)nc(N2CCOCC2)n1	i	i	i	i	i	i
O=C1CCCN1CC(=O)N1CCCC(Nc2cccc(F)c2)C1 (stereo not drawn)	i	i	i	i	i	i
O=C1CC(N2CCN(c3ccccc3)CC2)C(=O)N1c1ccc2c(c1)OCCO2 (stereo not drawn)	i	i	51	i	i	i
COc1cc2c(cc1OC)C(O)=CC(=O)C2=O	i	i	i	i	i	i
Cc1ccc(C)c(Cn2c3ccccc3c3cnn(CC(=O)NCCCN4CCCCC4)c(=O)c32)c1	i	i	i	86.1	i	i
O=C(Nc1ccc(Cc2ccncc2)cc1)C1CCC(N2C(=O)C3C4C=CC(C5CC45)C3C2=O)CC1 (stereo not drawn)	i	i	53	i	i	i
COc1ccc(N2C(=NC(=O)c3ccccc3)SC3CS(=O)(=O)CC32)cc1 (stereo not drawn)	i	i	i	i	i	i
COc1ccc(-c2ccc(C(=O)NCc3ccc(C(F)(F)F)cc3)c3occc23)c(C)c1	i	i	i	i	i	i
C=CCn1c(N)c(C(=O)NCC2CCCO2)sc1=S (stereo not drawn)	i	i	i	i	i	i
C=CCNC(=O)NC(=O)COC(=O)c1ccccc1Sc1ccc(C(F)(F)F)cc1[N+](=O)[O-]	i	i	i	i	i	i
COc1cc(CNCCc2ccc(S(N)(=O)=O)cc2)ccc1OCC(=O)NC1CCCCC1	i	i	i	i	i	i
O=C(OC1CCOC1=O)C1CCN(S(=O)(=O)c2ccc(Cl)c(C(F)(F)F)c2)CC1 (stereo not drawn)	i	i	i	i	i	i
COc1ccc(OC)c(NC(=O)C2(C)CCN2C(=O)Cc2ccc(Cl)cc2Cl)c1 (stereo not drawn)	65	i	i	i	i	i
O=S(=O)(Nc1ccc(Cl)cn1)c1ccc(F)cc1	i	i	i	i	i	i
Cc1cc(Nc2cccc(Cl)c2)nc(N2CCOCC2)n1	92	i	91	i	i	i
COc1ccc(C(=O)Nc2ccc3ncccc3c2)cc1	75	i	i	i	i	i
Cc1ccc(S(=O)(=O)N2CC=C(c3c(C)n(C)c4ccccc34)CC2)cc1	i	i	71	i	i	i
Cc1[nH]c(-c2ccc3c(c2)OCO3)nc1C(=O)O	i	i	i	i	i	i
Cc1nc(C(F)(F)F)ccc1C(=O)N1CCC(C)(C(=O)NS(=O)(=O)C2CC2)C1 (stereo not drawn)	i	i	i	i	i	i
C(=C\c1ccccc1)/CN1CCN(C(c2ccccc2)c2nnnn2-c2ccc3c(c2)OCCO3)CC1 (stereo not drawn)	i	i	i	i	i	i
CCc1ccc(NC(=O)c2ccc(F)c(S(=O)(=O)N(CC)c3ccccc3)c2)cc1	i	i	i	i	i	i
COCC1CCN(C(=O)c2cc(COc3ccc(F)cc3Cl)on2)C1 (stereo not drawn)	94	i	i	i	i	i
CC(C)CCn1cnc2c(oc3nc4c(cc32)CCCC4)c1=O	76.0	i	55.3	i	i	i
Cc1ccc(NC(=O)CCc2c[nH]c3ccccc23)nc1	i	i	i	i	i	i
COc1ccc2c(=O)c(-c3nc(C)cs3)coc2c1	79	i	i	i	i	i
CCn1c(/N=C/c2ccccc2NS(=O)(=O)c2ccc(C)cc2)nc2ccccc21	i	i	i	i	i	61
COCCN1C[C@@H](CO)O[C@@H](n2cnc3c(NC4CCCC4)ncnc32)C1	i	i	i	i	i	i
COC1OC(COCc2ccccc2)C(N)C(OCc2ccccc2)C1OCc1ccccc1 (stereo not drawn)	i	i	i	i	i	i
Cc1ccc(C2=C(O)c3ccccc3C(=O)C2=O)cc1	i	i	i	i	i	i

Screening results as filed in PubChem BioAssay.
